From PubChem BioAssay
Shown are actives, neighbours in structure and some others; about 2.1% of the full set was active somewhere.
APP 5UTR inh – inhibitors of APP translation via 5'UTR reporter, primary screen, APP 5'UTR luciferase, SH-SY5Y cells | SH-SY5Y APP 5'UTR-luciferase reporter, luminescence | inhibition, % at 2 µM | actives 0.82% (n = 190,000);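 active means inhibition above a set limit, derived from the sample mean plus 3 SD, cut at about 45% in these data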
aSyn UTR inh – MLPCN primary screen, SNCA 5' untranslated region; AID 1813, 2009; alpha-synuclein 5'UTR reporter, inhibitor activity; actives 0.82% (n = 300,000); inhibition, % (tested at 7.5 µM); in the data active means inhibition above about 60%;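 further: H4 neuroglioblastoma cells stably carrying SNCA 5'UTR luciferase fusion; 0% = DMSO wells and 100% = positive control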
KLF5 inhibitor – KLF5 expression inhibitors, primary screen, DLD-1 cells, luminescence; DLD-1 KLF5 promoter-luciferase reporter; inhibition, % at 5 µM; actives 0.23% (n = 290,000); AID 1700, 2009;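 active means inhibition above a per-plate limit of that plate's mean compound inhibition plus 3 SD, cut at about 60% in these data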;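 further: 0% = DMSO wells and 100% = LY294002 at 200 µM; higher means less KLF5 promoter-driven luciferase light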
IEC-6 cytotox – cytotoxicity in IEC-6 intestinal epithelial cells, primary screen, cytotoxicity control for KLF5 inhibitor project, cell-based, luminescence; actives 0.78% (n = 290,000); IEC-6 cytotoxicity, luminescence viability; AID 1825, 2009; inhibition, % at 5 µM; in the data active means inhibition above about 22%;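 further: 0% = plate median of test compound wells and 100% = cytotoxic reference compound wells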
Ba/F3 V617F tox – reduced viability of JAK2V617F-dependent Ba/F3 cells, primary screen, JAK2V617F inhibitor project, cell-based, Ba/F3 EpoR-JAK2V617F, luminescence; actives 1.1% (n = 220,000); ATP luminescence; AID 1446, 2008; inhibition, % at 5.6 µM;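 active means inhibition above the campaign mean plus 3 SD over all tested compounds, cut at about 24% in these data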;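 further: cytokine-independent growth of Ba/F3 cells driven by EpoR plus mutant JAK2; 0% = DMSO-treated cells and 100% = JAK inhibitor I control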
BaF3 parental – parental Ba/F3 cell viability inhibition, counter-screen for JAK2V617F inhibitor project, murine pro-B, CellTiter-Glo luminescence; CellTiter-Glo ATP luminescence; inhibition, % at 5.6 µM; actives 1.1% (n = 220,000);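 active means inhibition above a per-campaign cutoff, the mean inhibition of all tested compounds plus 3 SD, cut at about 27% in these data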;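 further: 0% = DMSO wells and 100% = JAK Inhibitor I control wells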
Starred values were filed as active, the others as inactive.

CCN(CC)c1ccc(/C=N/NC(=O)Cc2cccs2)c(O)c1 was read as APP 5UTR inh 64*, aSyn UTR inh inconclusive, KLF5 inhibitor -19, IEC-6 cytotox 7, Ba/F3 V617F tox 1 and BaF3 parental 8.
Screening O=C(CSc1n[nH]c(=O)n1C1CC1)NCc1ccccc1 returned aSyn UTR inh -3, KLF5 inhibitor -16, IEC-6 cytotox 1, Ba/F3 V617F tox -1 and BaF3 parental 7.
For CN1Cc2c(N3CCOCC3)nc3sc(C#N)c(N)c3c2CC1(C)C the results were aSyn UTR inh -16, KLF5 inhibitor -7, IEC-6 cytotox 0, Ba/F3 V617F tox -1 and BaF3 parental -1.
`C=C[C@@]1(C)CC(=O)[C@]2(O)[C@@]3(C)[C@@H](O)CCC(C)(C)[C@@H]3[C@H](O)[C@H](OC(C)=O)[C@@]2(C)O1` gave aSyn UTR inh 72*.
Screening C/C(=C\C(=O)c1ccc(Br)cc1)Nc1ccc(Cl)cc1 returned APP 5UTR inh -29, aSyn UTR inh -9, KLF5 inhibitor -9, IEC-6 cytotox 7, Ba/F3 V617F tox 2 and BaF3 parental 92*.
Screening O=C(Nc1ccc(N2CCN(C(=O)c3ccccc3F)CC2)cc1)c1cncc(Br)c1 returned aSyn UTR inh -74, KLF5 inhibitor -13 and IEC-6 cytotox 2.
`Cc1cc(Br)c(NC(=O)CCNC(=O)OCc2ccccc2)cc1C` gave aSyn UTR inh 3, KLF5 inhibitor -14 and IEC-6 cytotox -4.
Cc1nc(NCc2ccco2)[nH]c(=O)c1CCC(C)C was read as APP 5UTR inh 16, aSyn UTR inh -16, KLF5 inhibitor -17, IEC-6 cytotox 3, Ba/F3 V617F tox 3 and BaF3 parental 11.
Screening Oc1ccc(CN2CCN(c3ccccc3)CC2)c2cccnc12 returned APP 5UTR inh -7, aSyn UTR inh 80*, KLF5 inhibitor -1, IEC-6 cytotox 0, Ba/F3 V617F tox 0 and BaF3 parental 5.
For COc1ccccc1/C=N/Nc1cc(C)nc2ccc(C)cc12 the results were aSyn UTR inh -30, KLF5 inhibitor -29 and IEC-6 cytotox 0.
For O=[N+]([O-])c1ccc(COc2ccc(Br)cc2CN2CCOCC2)cc1 the results were APP 5UTR inh -10, aSyn UTR inh 29, KLF5 inhibitor -9, IEC-6 cytotox 1, Ba/F3 V617F tox 2 and BaF3 parental 90*.
Screening Cc1ccc(-n2nc3ccc(N)cc3n2)c(C)c1 returned aSyn UTR inh 66*, KLF5 inhibitor -48 and IEC-6 cytotox 7.
For CN(C)c1ccc(-c2nc3cc(N)ccc3o2)cc1 the results were aSyn UTR inh 93*, KLF5 inhibitor 8 and IEC-6 cytotox 2.
Screening CCOc1ccc(/C=C2\SC(=S)N(CCC(=O)O)C2=O)cc1 returned aSyn UTR inh 115*, KLF5 inhibitor 35, IEC-6 cytotox 2, Ba/F3 V617F tox 2 and BaF3 parental -7.
CCOc1ccc(NC(=S)Nc2ccc(OC(F)(F)F)cc2)cc1 was read as aSyn UTR inh 5, KLF5 inhibitor 7, IEC-6 cytotox -1, Ba/F3 V617F tox 63* and BaF3 parental 51*.
c1ccc(-c2cn(-c3ccccc3)c3[n+]2CCCS3)cc1 was read as aSyn UTR inh 13, KLF5 inhibitor 10, IEC-6 cytotox 4, Ba/F3 V617F tox 68* and BaF3 parental 63*.
CC(=O)c1ccc(S(=O)(=O)N(C)CCCC(=O)N(C)Cc2c(F)cccc2Cl)cc1 was read as aSyn UTR inh 23, KLF5 inhibitor -19 and IEC-6 cytotox -7.
`CCOc1ccccc1NC(=O)CSc1nnc(CNC(=O)c2cc(OC)c(OC)c(OC)c2)o1` gave aSyn UTR inh 14, KLF5 inhibitor -19 and IEC-6 cytotox -1.
For O=C(O)CC1S/C(=N/N=C/c2ccc([N+](=O)[O-])cc2)N(c2ccc(O)cc2)C1=O (centres undefined) the results were APP 5UTR inh -4, aSyn UTR inh -11, KLF5 inhibitor -8, IEC-6 cytotox -3, Ba/F3 V617F tox 0 and BaF3 parental 80*.
Screening O=C(NN1CC(C(=O)OCc2ccc(Br)cc2)CC1=O)c1ccccc1 (centres undefined) returned aSyn UTR inh 6, KLF5 inhibitor -5 and IEC-6 cytotox -4.
COc1ccc(-c2nnc3sc(C4CCCCC4)nn23)cc1OC was read as APP 5UTR inh -20, aSyn UTR inh 65*, KLF5 inhibitor -16, IEC-6 cytotox -7, Ba/F3 V617F tox -2 and BaF3 parental 3.
COc1ccc(C(=O)COC(=O)c2cccc(-n3cnnn3)c2)c(OC)c1 was read as aSyn UTR inh -104.
`Cc1ccc(-c2cn(-c3ccccc3)c3[n+]2CCCS3)cc1` gave APP 5UTR inh -5, aSyn UTR inh 2, KLF5 inhibitor -38, IEC-6 cytotox 11, Ba/F3 V617F tox 77* and BaF3 parental 67*.
Cn1cccc1/C=N/NC(=O)c1cc(-c2cccs2)nc2ccccc12 was read as APP 5UTR inh 47*, aSyn UTR inh 27, KLF5 inhibitor -20, IEC-6 cytotox 0, Ba/F3 V617F tox -2 and BaF3 parental 3.
For COc1cccc(CNC(=O)N2CCN(S(=O)(=O)c3ccc(C)cc3)CC2)c1 the results were aSyn UTR inh 4, KLF5 inhibitor -10 and IEC-6 cytotox 6.
Screening Cc1ccccc1NC1=C/C(=N\S(=O)(=O)c2ccc(C(=O)O)cc2)c2ccccc2C1=O returned aSyn UTR inh -69, KLF5 inhibitor -17 and IEC-6 cytotox 16.
`CC1CCCCC12NC(=O)N(CC(=O)c1ccc(Cl)s1)C2=O` (centres undefined) gave aSyn UTR inh -1, KLF5 inhibitor -16 and IEC-6 cytotox -7.
`C/C(CC(C)(C)C1CCCCC1)=N\NC(N)=S` gave APP 5UTR inh -3, aSyn UTR inh -76, KLF5 inhibitor 19, IEC-6 cytotox 8, Ba/F3 V617F tox 80* and BaF3 parental 73*.
For COC(=O)C1(C)CN(S(=O)(=O)c2ccc(C)cc2)c2cc(OC)ccc2C1=O (centres undefined) the results were APP 5UTR inh -7, aSyn UTR inh 14, KLF5 inhibitor -9, IEC-6 cytotox 7, Ba/F3 V617F tox 2 and BaF3 parental 3.
`Oc1ccccc1CN1CCCC(N2CCc3ccccc3C2)C1` (centres undefined) gave aSyn UTR inh -7, KLF5 inhibitor -4 and IEC-6 cytotox -5.
